Among the data in PubChem BioAssay (NCI) are growth values, retold here.

Test systems include DU-145 prostate; K-562 leukemia; MALME-3M melanoma; MDA-MB-231 breast; RXF 393 renal; SF-268 CNS; SF-295 CNS; SF-539 CNS; UACC-257 melanoma; M14 melanoma; HCT-15 colon; HT29 colon; SNB-75 CNS; SNB-19 CNS; U251 CNS; PC-3 prostate; SK-MEL-5 melanoma; UACC-62 melanoma; LOX IMVI melanoma; SK-MEL-28 melanoma.
Assay in all cases: NCI-60 one-dose screen, 48 h (100 = growth as untreated, 0 = no growth, -100 = all killed)
Holding throughout (settings): 10 µM

About 83,000 compounds went through this panel and 20% of them were active in at least one assay; those are over-represented in the sample as a whole.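 Cells were grown in 96-well plates and exposed to the test compound at a single concentration for 48 hours; results are reported as percent growth, with values below 10 considered active.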 A number with no mark means an inactive call. The source made the active and inactive calls.

Take `CCOS(=O)(=O)c1c(C(C)C)cc(C(C)C)cc1C(C)C`: the growth is 103% with DU-145 prostate; 92.8% in the assay on K-562 leukemia; 89.6% in the assay with MALME-3M melanoma; 99.5% in the assay with MDA-MB-231 breast; 108% in the assay with RXF 393 renal; 100% in the assay with SF-268 CNS. Further, the growth was 98.9% in the assay on SF-295 CNS; 99.4% with SF-539 CNS; 105% with UACC-257 melanoma; 92.8% with M14 melanoma; 97.2% in the assay on HCT-15 colon; 112% in the assay on HT29 colon. Besides, the growth in the assay with SNB-75 CNS is 96.8%; with SNB-19 CNS, 103%; in the assay on U251 CNS, 98.6%; in the assay on PC-3 prostate, 96%; in the assay on SK-MEL-5 melanoma it was 100%; with UACC-62 melanoma, 98.4%. The growth is 101% in the assay on LOX IMVI melanoma and 96.5% in the assay with SK-MEL-28 melanoma.

In the case of `O=C(CCCSc1nc(-c2ccccc2)cc(-c2ccc(Cl)cc2)n1)NO`, the growth in the assay on DU-145 prostate was 14.2%; in the assay on K-562 leukemia, 8.59% (active); in the assay on MALME-3M melanoma it was 4.49% (active); with MDA-MB-231 breast it was 17.7%; in the assay with RXF 393 renal it was -19.2% (active); in the assay with SF-268 CNS, 14.3%. Further, the growth is 4.46% (active) with SF-295 CNS; -27.2% (active) in the assay on SF-539 CNS; 8.34% (active) in the assay on UACC-257 melanoma; 5.54% (active) in the assay with M14 melanoma; 18.5% with HCT-15 colon; 20.3% with HT29 colon. Besides, the growth is 5.53% (active) with SNB-75 CNS; 20.1% in the assay with SNB-19 CNS; 16.8% in the assay with U251 CNS; 20.6% in the assay with PC-3 prostate; -27.7% (active) in the assay on SK-MEL-5 melanoma; -15.3% (active) with UACC-62 melanoma. Also, the growth in the assay with LOX IMVI melanoma is -3.49% (active); in the assay with SK-MEL-28 melanoma, 30.9%.

`CN(C)CCOc1ccc(-c2nc3sccn3c2-c2ccnc(S(C)(=O)=O)n2)cc1`: the growth with DU-145 prostate is 112%; in the assay on K-562 leukemia, 102%; in the assay with MALME-3M melanoma, 112%; in the assay on MDA-MB-231 breast it was 110%; in the assay on RXF 393 renal, 113%; in the assay on SF-268 CNS, 117%. The growth is 103% in the assay on SF-295 CNS; 102% in the assay on SF-539 CNS; 101% in the assay with UACC-257 melanoma; 112% in the assay on M14 melanoma; 101% in the assay on HCT-15 colon; 103% in the assay with HT29 colon. The growth is 88.5% in the assay with SNB-75 CNS; 99.1% in the assay on SNB-19 CNS; 95.1% with U251 CNS; 87.2% in the assay with PC-3 prostate; 101% with SK-MEL-5 melanoma; 105% in the assay with UACC-62 melanoma. For the same molecule, the growth with LOX IMVI melanoma is 97.5%; with SK-MEL-28 melanoma, 110%.

Take `COc1ccc(-c2nnc(SCC(=O)Nc3ccc(C(=O)/C=C/c4ccccc4)cc3)n2-c2ccccc2)cc1OC`: the growth in the assay on DU-145 prostate was 50.4%; with K-562 leukemia, 37.2%; in the assay on MALME-3M melanoma, 36.4%; in the assay with MDA-MB-231 breast, 73.4%; in the assay on RXF 393 renal, 72.4%; in the assay with SF-268 CNS it was 84.8%. For the same molecule, the growth is 106% with SF-295 CNS; 0.289% (active) in the assay on SF-539 CNS; 72.4% in the assay on UACC-257 melanoma; 57.7% with M14 melanoma; 86.5% in the assay on HCT-15 colon; 60.3% in the assay with HT29 colon. Further, the growth was 84.2% with SNB-75 CNS; 83.3% in the assay with SNB-19 CNS; 79.5% with U251 CNS; 69.5% with PC-3 prostate; 83.1% in the assay with SK-MEL-5 melanoma; 81.1% with UACC-62 melanoma. Besides, the values for the growth in the assay with LOX IMVI melanoma and with SK-MEL-28 melanoma were 32.5% and 89.3%, respectively.

As for `COc1cc(-c2nn(-c3ccc(NC(=O)NCCNS(=O)(=O)c4ccc(F)cc4)cc3)cc2-c2ccncc2)ccc1Cl`, the growth was 8.28% (active) in the assay on DU-145 prostate; 2.45% (active) in the assay with K-562 leukemia; 24.8% in the assay on MALME-3M melanoma; -30.7% (active) in the assay on MDA-MB-231 breast; 2.59% (active) in the assay on RXF 393 renal; 7.56% (active) in the assay on SF-268 CNS. Also, the growth is -39.5% (active) in the assay on SF-295 CNS; -46.4% (active) with SF-539 CNS; 41.2% in the assay on UACC-257 melanoma; -18% (active) with M14 melanoma; 47.7% in the assay on HCT-15 colon; -24.9% (active) with HT29 colon. The growth was 13.8% with SNB-75 CNS; 31% in the assay on SNB-19 CNS; 4.44% (active) in the assay with U251 CNS; 8.93% (active) with PC-3 prostate; -63.6% (active) in the assay on SK-MEL-5 melanoma; 25.7% in the assay with UACC-62 melanoma. Also, the growth in the assay on LOX IMVI melanoma was 1.79% (active); in the assay with SK-MEL-28 melanoma it was 26.4%.

For the molecule `COc1ccc2c(c1)C(=O)/C(=C/c1ncc([N+](=O)[O-])n1C)O2`, the growth was -13.6% (active) with DU-145 prostate; 1.52% (active) with K-562 leukemia; -56.2% (active) in the assay on MALME-3M melanoma; -18.1% (active) in the assay on MDA-MB-231 breast; -54.4% (active) in the assay on RXF 393 renal; -39.7% (active) with SF-268 CNS. In addition, the growth with SF-295 CNS is -18.4% (active); in the assay with SF-539 CNS it was -29.4% (active); with UACC-257 melanoma, -43.9% (active); in the assay on M14 melanoma, -37.7% (active); with HCT-15 colon, 6.82% (active); with HT29 colon, -20.5% (active). Also, the growth was 69.5% with SNB-75 CNS; -16.6% (active) with SNB-19 CNS; -25.4% (active) in the assay on U251 CNS; 101% in the assay on PC-3 prostate; -89% (active) in the assay with SK-MEL-5 melanoma; -68.4% (active) with UACC-62 melanoma. For the same molecule, the growth is -68.1% (active) in the assay on LOX IMVI melanoma and -22.4% (active) in the assay on SK-MEL-28 melanoma.

`OCC1OC2C(NC(=S)N2c2ccccc2)C(O)C1O` (stereo not given): the growth in the assay on DU-145 prostate was 107%; in the assay with K-562 leukemia, 108%; with MALME-3M melanoma, 131%; in the assay with MDA-MB-231 breast, 99.8%; in the assay with RXF 393 renal, 108%; with SF-268 CNS, 96.8%. Besides, the growth is 99.8% with SF-295 CNS; 102% in the assay on SF-539 CNS; 102% with UACC-257 melanoma; 120% with M14 melanoma; 99.2% with HCT-15 colon; 101% in the assay on HT29 colon. The growth is 99.6% with SNB-75 CNS; 91.9% with SNB-19 CNS; 97.5% in the assay with U251 CNS; 96% with PC-3 prostate; 98.5% in the assay on SK-MEL-5 melanoma; 98.7% with UACC-62 melanoma. The growth in the assay on LOX IMVI melanoma is 100%; in the assay on SK-MEL-28 melanoma it was 105%.
